Screens deposited in PubChem BioAssay by National Center for Advancing Translational Sciences (NCATS).
USP2a inh – inhibitors of human ubiquitin-specific protease USP2a; O75604; USP2 core, Ub-CHOP2 coupled fluorogenic reporter, 485/531; hit rate 0.01% among 330,000; Potency, µM (top dose mostly 38.3 µM), inactives show top-dose activity change, negative = inhibition, most hits filed as inhibitors;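 further: plate controls were DMSO wells for no effect and full inhibition by NEM control for full effect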
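Deubiquitinase activity read as fluorescence (485/531 nm) after Ub-CHOP2 cleavage activates the enterokinase reporter on its substrate; USP2 core 10nM, Ub-CHOP2 and substrate 25nM each, 30min compound preincubation then 60min RT; data normalized to NEM, curves fitted.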
USP1-UAF1 inh – USP1/UAF1 (human) deubiquitinase inhibition; recombinant USP1/UAF1, Ub-Rhodamine cleavage fluorescence; O94782; Potency, µM (series often up to 57.1 µM), for the others: at the top dose activity change, negative = inhibition, actives largely listed as inhibitors; hit rate 0.23% among 390,000; further: on the % scale 0 is the no-effect control and ±100 the full control effect; nearly all actives have a fitted effect of over 60% in size
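In this screen, compounds sit with the deubiquitinase complex (1nM) for 15 min at room temperature before Ub-Rho is added at 150nM final. Fluorescence rise is then followed for 6 reads every 60 seconds.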
EPAC2 antag – blocks human EPAC2 exchange factor; hit rate 0.18% among 360,000; EPAC2 GEF exchange of Rap1B-BODIPY-GDP, fluorescence; Q8WZA2; Potency, µM (series often up to 114 µM), inactives show at the top dose activity, negative = inhibition, most hits filed as inhibitors; further: on the % scale 0 is the no-effect control and ±100 the full control effect; nearly all actives have a fitted effect of over 45% in size
EPAC1 agonist – activates human EPAC1 exchange factor | O95398 | hit rate 0.073% among 360,000 | EPAC1 agonist qHTS, biochemical assay; response scale: 100% = response to 6.5 mM cAMP | Potency, µM (doses to about 154 µM), without a hit: top-dose activation, actives largely listed as activators; further: nearly all actives have a fitted effect of over 60% in size
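Read-out is the fluorescence drop as BODIPY-GDP leaves Rap1B (480 nm excitation, 540 nm emission), recorded every 5 minutes over 30 minutes. Reactions held 100 nM EPAC1, 250 nM Rap1B–BODIPY-GDP and 50 uM GDP, with 6.5 mM cAMP setting full activation.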
EPAC1 antag – EPAC1 (human) antagonism. EPAC1 GEF assay, Rap1b-BODIPY-GDP exchange fluorescence. AID 720709. O95398. hit rate 0.14% among 360,000. Potency, µM (top dose mostly 115 µM), for the others: at the top dose activity change, negative = inhibition, most hits filed as inhibitors;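 further: plate controls were vehicle for no effect and positive control for full effect; nearly all actives have a fitted effect of over 50% in size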
EPAC2 ag – activates human EPAC2 exchange factor; hit rate 0.079% among 360,000; Q8WZA2; Potency, µM (series often up to 154 µM), without a hit: at the highest dose activation, usual class: activators; EPAC2 activation, biochemical qHTS; response scale: 100% = 6.5 mM cAMP response; AID 720711; further: nearly all actives have a fitted effect of over 50% in size
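qHTS, titration series. 100 nM EPAC2 / 250 nM Rap1B-BODIPY-GDP / 50 uM GDP; RT; ex 480/em 540 nm, 5-min reads to 30 min. Norm. to 6.5 mM cAMP = activation.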
* marks the source's active call; other numbers are inactive results; [ ] = dose if it differs, or a comment. Rows were chosen to be rich in hits. Some 0.45% of all compounds tested hit in one or more screens of this group. The call rests on the fitted dose curve; in most records, active means well fitted curve in the direction sought with a large enough effect; inconclusive means small, poorly fitted or top-dose-only effect, or another doubt; inactive means no such curve, though single readings can be large; an effect the other way counts as inactive or inconclusive. Potency means the concentration at half of the fitted maximal effect.

`O=C(CN1CCCCC1)Nc1cc(Cl)ccc1Oc1ccccc1` gave USP2a inh -1.7%, USP1-UAF1 inh -19.0%, EPAC2 antag 28.2µM*, EPAC1 agonist 1.2%, EPAC1 antag -4.9% and EPAC2 ag 1.8%.
COc1cc(OC)c(NC(=O)Cn2cnc3c(nc4n3CCCCC4)c2=O)cc1Cl was read as USP1-UAF1 inh -8.7%.
Screening O=C(CSc1ccc(-c2ccco2)nn1)c1cccc([N+](=O)[O-])c1 returned USP2a inh -1.3%, USP1-UAF1 inh -14.1%, EPAC2 antag 17.0%, EPAC1 agonist -0.4%, EPAC1 antag 20µM* and EPAC2 ag 4.5%.
COc1cc(N(C(C)=O)c2ccc(O)c(C(=O)O)c2)c2ncccc2c1 was read as USP1-UAF1 inh 31.6µM*, EPAC2 antag -8.2%, EPAC1 agonist 3.3%, EPAC1 antag -1.3% and EPAC2 ag 5.5%.
For CC1=C(C(=O)OCc2ccccc2)C(c2ccc(C(C)(C)C)cc2)NC(=O)N1CCCCCC(=O)O (stereo not drawn) the results were USP2a inh -3.7%, USP1-UAF1 inh -9.3%, EPAC2 antag 15.8µM*, EPAC1 agonist -6.0%, EPAC1 antag -15.6% and EPAC2 ag -10.3%.
For NC(=O)c1ccc(-n2nnnc2SCC(=O)c2ccc(O)c(O)c2)cc1 the results were USP2a inh 1.3%, USP1-UAF1 inh -8.9%, EPAC2 antag 1.0%, EPAC1 agonist 1.2%, EPAC1 antag inconclusive and EPAC2 ag 6.1%.
O=C(CSc1nc2ccc(Cl)cc2o1)NCc1ccc2c(c1)OCO2 was read as USP2a inh 0.8%, USP1-UAF1 inh -3.1%, EPAC2 antag -11.8%, EPAC1 agonist -18.0%, EPAC1 antag 1.9% and EPAC2 ag -2.4%.
Screening COc1cc2c(=O)n(Cc3ccccc3Cl)c(=O)n(CC(=O)Nc3ccc(C)c(C)c3)c2cc1OC returned USP1-UAF1 inh -22.3%.
`Cc1c(Cl)cccc1-n1ncc(C(=O)NC2CCCC2)c1C1CCN(C(=O)OC(C)(C)C)CC1` gave USP1-UAF1 inh -11.3%.
CC(=O)c1cccc(NC(=O)c2cc(S(=O)(=O)N3CCCCC3)ccc2N2CCOCC2)c1 was read as USP1-UAF1 inh -6.1%, EPAC2 antag 0.0%, EPAC1 agonist -5.3%, EPAC1 antag 13.3% and EPAC2 ag 3.2%.
For Cc1cccc(NC(=O)Cn2c(=O)n(Cc3ccc4c(c3)OCO4)c(=O)c3ccccc32)c1 the results were USP1-UAF1 inh -12.8%.
`O=C(O)CN1C(=O)/C(=C\c2cc(Br)ccc2OCc2ccc(F)cc2)SC1=S` gave USP2a inh -7.4%, USP1-UAF1 inh inconclusive, EPAC2 antag inconclusive, EPAC1 agonist 7.0%, EPAC1 antag inconclusive and EPAC2 ag 1.3%.
Screening O=C(O)COc1ccc(NC(=O)C(c2ccccc2)c2ccccc2)cc1 returned USP2a inh -1.3%, USP1-UAF1 inh -10.3%, EPAC2 antag 20µM*, EPAC1 agonist 3.6%, EPAC1 antag -2.7% and EPAC2 ag 4.6%.
`O=C(O)CC(C(=O)O)N1C(=O)/C(=C/c2ccc(-c3nc4ccccc4s3)o2)SC1=S` (stereo not drawn) gave USP2a inh 5.1%, USP1-UAF1 inh 28.2µM*, EPAC2 antag -17.8%, EPAC1 agonist 5.1%, EPAC1 antag 11.8% and EPAC2 ag 12.9%.
Screening CCOC(=O)C1=C(c2ccccc2)N=c2s/c(=C\c3cc(OC)c(OC)c(OC)c3)c(=O)n2C1c1cccs1 (stereo not drawn) returned USP2a inh 3.7%, USP1-UAF1 inh 22.4µM*, EPAC2 antag -7.1%, EPAC1 agonist 9.6%, EPAC1 antag -3.1% and EPAC2 ag 13.8%.
